Assay results taken from the supplement of paper PMC12645437, “Orthogonal IMiD-Degron Pairs Induce Selective Protein Degradation in Cells” (ACS Chemical Biology, 2025).
In all, about 8,300 sequences were measured (“log2 fold change of degron read counts, EGFP-low vs EGFP+ sorted cells (limma voom), compound-induced degradation”: median about -1.1, highest 2% from about 3.2 on). Many of the other results were omitted from the sample, so the highest values are more common in it than they were.

T1: CRBN, Q96SW2
T1 chain: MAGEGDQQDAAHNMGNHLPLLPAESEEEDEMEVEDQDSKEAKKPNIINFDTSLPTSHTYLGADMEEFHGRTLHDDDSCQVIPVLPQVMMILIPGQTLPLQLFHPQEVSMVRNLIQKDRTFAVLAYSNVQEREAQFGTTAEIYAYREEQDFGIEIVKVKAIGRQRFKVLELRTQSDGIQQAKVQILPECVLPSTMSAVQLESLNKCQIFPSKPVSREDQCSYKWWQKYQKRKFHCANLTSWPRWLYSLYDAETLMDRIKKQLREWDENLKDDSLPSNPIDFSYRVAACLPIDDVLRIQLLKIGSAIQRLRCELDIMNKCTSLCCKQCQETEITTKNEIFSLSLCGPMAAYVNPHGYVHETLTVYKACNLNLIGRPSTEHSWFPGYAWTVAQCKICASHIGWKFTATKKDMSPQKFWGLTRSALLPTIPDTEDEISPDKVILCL


Biological target: T1, CRBN, Q96SW2
Assay: log2 fold change of degron read counts, EGFP-low vs EGFP+ sorted cells (limma voom), compound-induced degradation; higher = more compound-induced degradation of the degron-EGFP fusion; degrons are variants of IKZF1/3 zinc finger 2; compound dose not given here
Details: Jurkat, 18 h
[1] = compound: compound 19 (5-tert-butyl-thalidomide)
[2] = compound: compound 22 (5-morpholino-thalidomide)
[3] = compound: compound 33 (diphenyl IMiD analogue)
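Note: pooled lentiviral library of zinc finger degron-EGFP fusions in mCherry-positive Jurkat cells, FACS-sorted after compound exposure, with degron abundance counted by next-generation sequencing.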

Row | Sequence | log2 fold change of degron read counts [1] | log2 fold change of degron read counts [2] | log2 fold change of degron read counts [3] | log2 fold change of degron read counts (compound: thalidomide)
1 | FCCNQCGREFTQKGNLLRHIKL [46F_47C_49N_50Q_52G_53R_54E_55F_67L_, Q9UKT9] | -3.21 | -3.01 | -3.16 | -3.5
2 | FYCDVCGAIFTQKGNLLRHIKL [46F_47Y_49D_50V_52G_53A_54I_55F_67L_, Q9UKT9] | 0.745 | 0.688 | -0.626 | -1.86
3 | LYCEICGFWCTQKGNLLRHIKL [46L_47Y_49E_50I_52G_53F_54W_55C_67L_, Q9UKT9] | 1.69 | 1.16 | 1.94 | 0.136
4 | FACEICGAGFTQKGNLLRHIKL [46F_47A_49E_50I_52G_53A_54G_55F_67L_, Q9UKT9] | 3.75 | 1.86 | 0.304 | 0.339
5 | FRCEICGAGFTQKGNLLRHIKL [46F_47R_49E_50I_52G_53A_54G_55F_67L_, Q9UKT9] | 2.78 | 1.83 | 2.46 | 1.7
6 | FDCEICGAGFTQKGNLLRHIKL [46F_47D_49E_50I_52G_53A_54G_55F_67L_, Q9UKT9] | 1.89 | -1.13 | -0.599 | -0.0656
7 | FHCEICGAGFTQKGNLLRHIKL [46F_47H_49E_50I_52G_53A_54G_55F_67L_, Q9UKT9] | 3.51 | 1.13 | 1.93 | -0.622
8 | FNCEICGAGFTQKGNLLRHIKL [46F_47N_49E_50I_52G_53A_54G_55F_67L_, Q9UKT9] | 3.46 | 0.722 | -0.0429 | -0.254
9 | FNCEQCGAGFTQKGNLLRHIKL [46F_47N_49E_50Q_52G_53A_54G_55F_67L_, Q9UKT9] | -0.14 | -2.54 | -2.33 | -2.8
10 | FICEICGAGFTQKGNLLRHIKL [46F_47I_49E_50I_52G_53A_54G_55F_67L_, Q9UKT9] | 0.51 | 2.54 | 1.87 | 2.76
11 | FTCEICGAGFTQKGNLLRHIKL [46F_47T_49E_50I_52G_53A_54G_55F_67L_, Q9UKT9] | 2.35 | 2.19 | 2.28 | 2.27
12 | FFCEICGAGFTQKGNLLRHIKL [46F_47F_49E_50I_52G_53A_54G_55F_67L_, Q9UKT9] | 3.51 | 2.9 | 1.61 | 0.677
13 | FWCNICGAFFTQKGNLLRHIKL [46F_47W_49N_50I_52G_53A_54F_55F_67L_, Q9UKT9] | 1.6 | 2.32 | 0.971 | -0.294
14 | FKCNVCGASFTQKGNLLRHIKL [46F_47K_49N_50V_52G_53A_54S_55F_67L_, Q9UKT9] | -1.29 | -2.06 | -3.02 | -1.88
15 | FFCNQCGRKFTQKGNLLRHIKL [46F_47F_49N_50Q_52G_53R_54K_55F_67L_, Q9UKT9] | -2.1 | -2.17 | -2 | -2.57
16 | FRCPVCGAFFTQKGNLLRHIKL [46F_47R_49P_50V_52G_53A_54F_55F_67L_, Q9UKT9] | -0.609 | -0.0858 | 1.19 | 1.19
17 | LKCNQCGFCCTQKGNLLRHIKL [46L_47K_49N_50Q_52G_53F_54C_55C_67L_, Q9UKT9] | -2.31 | -2.82 | -2.5 | -1.52
18 | LFCEICGFDCTQKGNLLRHIKL [46L_47F_49E_50I_52G_53F_54D_55C_67L_, Q9UKT9] | -1.8 | -2.4 | -2.23 | -1.77
